Source: PubChem (National Center for Advancing Translational Sciences (NCATS))
NTMT1 inhibitor: blocks human N-terminal methyltransferase 1 activity; Q9BV86; 59,000 tested, 2.5% active; Potency, µM (titrated, usually from 114 µM), inactives show top-dose activity change, negative = inhibition, actives largely listed as inhibitors; NTMT1 MTase-Glo SAH luminescence, purified enzyme;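 note: potency is the fitted concentration of half-maximal effect; plate controls were DMSO vehicle for no effect and no enzyme for full effect; nearly all actives have a fitted effect of over 65% in size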
Target sequence (Q9BV86 whole entry, looked up): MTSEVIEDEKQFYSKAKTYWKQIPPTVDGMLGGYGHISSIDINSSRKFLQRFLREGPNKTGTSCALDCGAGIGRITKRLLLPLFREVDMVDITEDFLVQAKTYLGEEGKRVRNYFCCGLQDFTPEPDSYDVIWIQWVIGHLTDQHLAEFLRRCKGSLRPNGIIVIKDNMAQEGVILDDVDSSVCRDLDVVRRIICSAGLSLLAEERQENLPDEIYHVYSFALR
GALC G270D act: raises human GALC G270D mutant activity in cells; P54803; 145M-Twi-hGALC-G270D cells (Twitcher mouse brain line with human GALC G270D), HMU-beta-Gal fluorescence, 48 h; Potency, µM (titrated, usually from 57.5 µM), actives largely listed as activators; 45,000 tested, 0.1% active; AID 1159614; note: potency is the fitted concentration of half-maximal effect; 0% is about no effect; nearly all actives have a fitted effect of over 65% in size
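Live 145M-Twi cells (Twitcher mouse brain-derived, GALC-null) stably expressing human GALC-G270D, with a wild-type GALC line, were compound-treated. Residual GALC activity was then read as fluorescence from 0.1 mM final HMU-β-gal at pH 5.2; higher signal means activation.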
DRV1 agonist: agonists of human resolvin D1 receptor DRV1 (GPR32) | O75388 | CHO-K1 GPR32 beta-arrestin PathHunter luminescence, 90 min; zero percent set by DMSO-only wells | AID 1346428 | activation, % at 76.9 µM | 48,000 tested, 2.5% active;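 active = activation of at least 60% and not above a set upper limit, about 1 call in 100 departs from these limits; inconclusive = activation of 40% to 60%, or above that upper limit; inactive = activation under 40%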; note: 0% is about no effect
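PathHunter beta-arrestin recruitment in CHO-K1 cells stably expressing ProLink-tagged GPR32. Cells were exposed to compound for 90 min at 37 C, then chemiluminescence was read after 1 h detection at ambient temperature; DMSO served as basal control.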
p53null 39C tox: selectivity test: cytotoxicity in p53 null cells, nonpermissive temperature; H1299 p53-null (neo) cells, 39C, ATPlite viability, 24 h; Potency, µM (top dose mostly 46.1 µM), without a hit: at the highest dose activity, negative = cell killing, most hits filed as cytotoxic; 55,000 tested, 0.97% active;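 note: potency is the fitted concentration of half-maximal effect; 0% = DMSO only and -100% = full killing by 100 µM tamoxifen; nearly all actives have a fitted effect of over 50% in size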
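Concentration-response (up to 46 uM) was run for 24 h at the nonpermissive 39C on H1299-p53A138V or H1299-neo cells. ATP content was measured with ATPlite luminescence. AC50 values were Hill-modeled after normalizing between DMSO and 100 uM tamoxifen killing.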
p53null 32C kill: selectivity test: cytotoxicity in p53 null cells, permissive temperature; 55,000 tested, 0.62% active; AID 903; Potency, µM (highest dose often 46.1 µM), inactives show at the highest dose activity change, negative = cytotoxicity, hits mostly cytotoxic; H1299-neo p53 null cells, ATP luminescence, 24 h, 32C;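 note: potency is the fitted concentration of half-maximal effect; 0% = DMSO only and -100% = full killing by 100 µM tamoxifen; nearly all actives have a fitted effect of over 55% in size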
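H1299-neo, 600 cells/well; overnight 37C; cpd up to 46 uM, 24 h at 32C; ATPlite luminescence after 20 min RT; normalized to DMSO (0%) and tamoxifen 100 uM (100% kill); Hill-fit AC50.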
FH mod: Identification of activators of human fumarate hydratase by quantitative high-throughput screening; 54,000 tested, 0.22% active; FH coupled MDH/diaphorase resazurin fluorescence, 15 min; Potency, µM (titrated, usually from 79.9 µM), for inactives: at the top dose activity change, negative = inhibition, hits mostly inhibitors; AID 1347055, 2019; note: potency is the fitted concentration of half-maximal effect; % is set by controls: 0 for no effect and ±100 for the full control effect; the screen sought activators but most active calls are inhibition curves; nearly all actives have a fitted effect of over 45% in size
Target sequence (P07954 whole entry, looked up): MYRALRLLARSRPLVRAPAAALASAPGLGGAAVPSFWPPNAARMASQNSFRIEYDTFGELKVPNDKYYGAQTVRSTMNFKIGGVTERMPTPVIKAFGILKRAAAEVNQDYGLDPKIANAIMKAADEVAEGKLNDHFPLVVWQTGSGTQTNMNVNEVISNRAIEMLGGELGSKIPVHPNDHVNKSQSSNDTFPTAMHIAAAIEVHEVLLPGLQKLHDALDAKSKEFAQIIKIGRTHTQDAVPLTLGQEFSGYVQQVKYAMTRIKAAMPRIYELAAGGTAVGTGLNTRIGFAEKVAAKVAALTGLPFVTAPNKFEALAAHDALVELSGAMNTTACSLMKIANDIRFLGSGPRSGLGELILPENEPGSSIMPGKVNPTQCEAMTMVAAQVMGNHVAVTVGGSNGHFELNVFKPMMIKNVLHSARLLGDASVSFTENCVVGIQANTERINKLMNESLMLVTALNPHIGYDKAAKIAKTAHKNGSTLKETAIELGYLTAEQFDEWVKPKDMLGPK
An asterisk follows results filed as active; i = inactive; ? = inconclusive; / = not tested or not shown; ! = not active in a repeat; [ ] = remark or other dose. Hits are enriched below; roughly 3.9% of the tested compounds scored in any of these assays. Unless noted, calls come from the whole dose curve; as a rule, active = well fitted curve in the direction sought with a large enough effect; inconclusive = small, poorly fitted or top-dose-only effect, or another doubt; inactive = no such curve, though single readings can be large; an effect the other way counts as inactive or inconclusive.

SMILES | NTMT1 inhibitor | GALC G270D act | DRV1 agonist | p53null 39C tox | p53null 32C kill | FH mod
N#Cc1cnc2c(Cl)cc(NCc3cn(CCN4CCCCCC4)nn3)cc2c1Nc1ccc(F)c(Cl)c1 | 10µM* | / | / | / | / | -11%
COCc1nn2cc(-c3ccc(C)cc3)nc2s1 | ? | i | -10 | 10µM* | 10µM* | 5%
COC(=O)Nc1nc2ccc(C(=O)c3cccs3)cc2[nH]1 | 28µM*! | i | 5 | / | / | -15%[53.3 µM]
O=C1S/C(=C\c2ccc(OCc3cccc(B(O)O)c3)cc2)C(=O)N1Cc1ccc(F)cc1 | 3% | / | / | / | / | /
CCOc1ccc(CCNC(=O)c2ccc3c(c2)c(C)c(C)n3C)cc1 | ? | i | -8 | 25% | -1% | 16µM*
COc1cc(Cl)c(NS(=O)(=O)c2cc(-c3cc(C)no3)ccc2OC)c(OC)c1 | -14% | i | -15 | -7% | 21% | -28%
COc1cc(/C=C(\C#N)c2nc3ccc(C)cc3[nH]2)ccc1OCc1ccc(C)cc1 | 13% | i | -3 | 13µM* | ? | 4%
CS(=O)(=O)Nc1cccc(-c2cc(F)c(S(=O)(=O)N3CCN(S(=O)(=O)c4ccc5c(c4)OCCO5)CC3)cc2F)c1 | 18µM* | / | / | / | / | /
Oc1c(C(c2ccc(Cl)cc2Cl)N2CCN(c3ccccc3)CC2)sc2nc(-c3ccco3)nn12 (stereo not drawn) | 5% | i | -6 | -10% | 17% | ?
CN(Cc1ccc(/C=C/C(=O)NO)cc1)CC12CC3CC(CC(C3)C1)C2 | 15% | / | / | / | / | /
CCN(CC)Cc1ccc(C(=O)N(CCc2ccccc2OC)[C@@H]2CCNC2)cc1 | 0%[29.8 µM] | / | / | / | / | -3%[53.3 µM]
C#C[C@]1(O)CC[C@H]2[C@@H]3CCc4cc(OC)ccc4[C@H]3CC[C@@]21C | 2% | i | 69* | / | / | -9%[53.3 µM]
COC1/C=C/C(C)(O)C(SCC(N)C(=O)O)CC(=O)OC(C)C(C)CC/C=C/1C (stereo not drawn) | -2%[29.8 µM] | / | / | / | / | 10%[53.3 µM]
CCOc1ccccc1N1CC(c2nc3ccccc3n2CCOc2ccc(C(C)(C)C)cc2)CC1=O (stereo not drawn) | 4% | i | 73* | 20µM* | ? | -5%
CC(C)C[C@H](CO)Nc1nc(S[C@@H](C)c2ccccc2)nc2nc(N)sc12 | 3%[57.5 µM] | / | / | / | / | ?
CC(C)(O)CS(=O)(=O)Nc1ccc2c(c1)CCN(C(=O)COc1cccnc1)C2 | -2% | / | / | / | / | /
CC(C)=CCc1cc(O[C@@H]2O[C@H](CO[C@@H]3OC[C@](O)(CO)[C@H]3O)[C@@H](O)[C@H](O)[C@H]2O)ccc1O | 6%[29.8 µM] | / | / | / | / | 8%[53.3 µM]
Cc1ccc(-c2nc3ccccc3s2)cc1NC(=O)c1ccc(-c2cccc(Cl)c2)o1 | 6% | / | / | / | / | /
Cc1cc(C)cc(NS(=O)(=O)c2ccc3[nH]cc(C(=O)NC4CCCCC4)c(=O)c3c2)c1 | -15% | i | 110* | ? | 3% | ?
NS(=O)(=O)Oc1ccc2c3c(c(=O)oc2c1)CCCCC3 | 28µM* | / | / | / | / | /
Cc1ccc(Cl)cc1-n1ncc2c(NCCc3ccccc3)ncnc21 | -1% | i | 101* | ? | -1% | -28%
CCN(CC)CCNC(=O)c1c(C)[nH]c(/C=C2\C(=O)Nc3ccc(F)cc32)c1C | 35µM* | i | -5 | / | / | 13µM*!
Cc1cccc(N(C)c2nc3ccc(C)cc3n3cnnc23)c1 | ? | i | 66* | 3% | -16% | -13%
COc1cc2c(cc1O)C1(Cc3ccc4c(c3C1O)OCO4)[N+](C)([O-])CC2 (stereo not drawn) | 11%[29.8 µM] | / | / | / | / | -13%[53.3 µM]
CC(=O)OC1C=C(C(=O)O)C2(CO)CCC(C)C(C)(CCc3ccoc3)C2C1 (stereo not drawn) | 10%[29.8 µM] | / | / | / | / | -1%[53.3 µM]
SMILES | NTMT1 inhibitor | GALC G270D act | DRV1 agonist | p53null 39C tox | p53null 32C kill | FH mod
Cc1ccc(NC(=O)NCc2ccc3c(c2)CN(C2CCC(=O)NC2=O)C3=O)cc1Cl (stereo not drawn) | -18% | / | / | / | / | /
CC(C)COc1ccc(C(=O)Nc2nnc(S(=O)(=O)N(C)Cc3ccco3)s2)cc1 | 5% | i | ? | 10µM* | ? | 0%
CC(C=CC1=C(C)CCCC1(C)C)=CC=CC(C)=CC(=O)O | 13%[57.5 µM] | / | / | / | / | 11%[53.3 µM]
COc1ccccc1C(=O)Oc1c(Sc2ccccc2)c(C)nn1C(C)(C)C | -3% | ? | -8 | 13µM* | ? | -40%
CCn1c2ccccc2c2cc(CNC)ccc21 | -6%[57.5 µM] | / | / | / | / | 1%
O=C(Nc1cccc(Cl)c1)c1c(NC(=O)C(F)(F)F)sc2c1CCCC2 | 8.9µM* | i | 37 | ? | ? | ?
COc1ccccc1NC(=O)CSc1nc(-c2ccccc2F)nc2cc(=O)[nH]n12 | 8% | i | 1 | 84% | -3% | -7%
Cc1ccc(CN2C(=O)C(O)(c3c(C)[nH]c4ccccc34)c3ccccc32)cc1 (stereo not drawn) | ? | i | 70* | 2% | 30% | ?
CC1=C(CCC(C)O[C@@H]2O[C@H](CO)[C@@H](O)[C@H](O)[C@H]2O)C(C)(C)CCC1=O (stereo partly drawn) | 9%[29.8 µM] | / | / | / | / | -2%[53.3 µM]
CC(C)(C)OC(=O)N1CCN(c2ccc(NCc3cccc(-c4ccc(C#N)cc4)n3)cc2)CC1 | 3%[57.5 µM] | / | / | / | / | /
CC(=O)N[C@H]1CSSC[C@@H](C(N)=O)NC(=O)[C@H](C(C)C)NC(=O)[C@H](C)NC(=O)[C@H](Cc2cnc[nH]2)NC1=O | 9% | / | / | / | / | /
O=C(COCC(=O)N1CCN(C(c2ccccc2)c2ccccc2)CC1)Nc1ccc(Cl)cc1C(=O)O | 16% | / | / | / | / | -2%
Cc1cn([C@H]2C[C@H](N[S+](=O)([O-])Cc3cc(Cl)cc(Cl)c3)[C@@H](CO)O2)c(=O)[nH]c1=O | 79µM* | / | / | / | / | /
COc1cccc(NC(=O)Cn2c(=O)oc3cc(S(=O)(=O)N4CCCCC4)ccc32)c1 | 2% | i | 116* | -11% | 2% | -8%
O=C(c1cnc(N2CCOCC2)c2ccccc12)N1CCN(c2ccc(F)cc2)CC1 | -8% | i | -10 | 103% | 2% | -8%
Cc1ccc(N(C)S(=O)(=O)c2ccc3[nH]c4c(c3c2)CCCC4)cc1 | -27% | i | 109* | -22% | 26% | ?
Cc1cc(NC(=O)Nc2nnc(C3CCCCC3)s2)ccc1Br | -2% | / | / | / | / | /
CCOc1ccc(N2CC(c3nc4ccccc4n3CCC3CCCCC3)CC2=O)cc1 (stereo not drawn) | 1% | i | 5 | 35% | 24% | ?
COCCCNC(=O)c1sc2nc(C)c(C(=O)Nc3ccc(Cl)cc3)c(-c3ccc(Br)cc3)c2c1N | 9% | i | 64* | -16% | -5% | -5%
CCOCc1nc2c(N)nc3ccccc3c2n1CC(C)(C)O | 5%[57.5 µM] | / | / | / | / | 1%
Cc1ccc(OCCCC(=O)Nc2sc3c(c2C(N)=O)CCC(C)C3)cc1 (stereo not drawn) | / | / | 12 | -14% | 2% | /
